Growth data for 40 compounds are collected here from PubChem BioAssay (NCI).

SMILES strings stand for the structures. Compounds without any hit were thinned out: in the full panel of roughly 83,000, 20% have a hit.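 Values shown are percent growth following 48 h exposure of cells in 96-well plates to a single concentration of compound; below 10 was considered active.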 Active and inactive are the calls of the source.

The test system of the assay is NCI-H23 lung. The assay is described as follows: NCI-60 one-dose screen, 48 h (100 = growth as untreated, 0 = no growth, -100 = all killed). The note with it: 10 µM unless noted. As for the experimental part:
Growth inhibition of the NCI-H23 human Non-Small Cell Lung tumor cell line is measured as a screen for anti-cancer activity. Cells are grown in 96 well plates and exposed to the test compound for 48 hours. Compounds are tested at a single concentration, which is 10^-5 M for most compounds. The reported endpoint is percent growth (GI% or GIPRCNT), where numbers from 0 - 100% represent growth inhibition, and numbers from -100% - 0 represent cell death. For example, a value of 40 represents 60% growth inhibition. A value of 0 means no net growth occurred over the course of the experiment. A value of -40 indicates 40% of cells at the beginning of the experiment died by the end of the experiment. A value of -100 means all cells are dead at the end of the experiment.
NCI-60 Human Tumor Cell Lines Screen was performed using the standard one-dose NCI protocol, which is described in more detail at https://dtp.cancer.gov/discovery_development/nci-60/default.htm.
Compounds with GIPRCNT values below 10 were considered active. Activity score was based on GIPRCNT using the following formula: […]
Score is 0 for GIPRCNT values of 100 or above, 50 for GIPRCNT values of 0, and 100 for GIPRCNT values of -100.
With `CC1(C)C(=O)/C(=C\c2ccccn2)C[C@]2(C)[C@H]3CC[C@@H]4[C@@H](C(=O)/C=C/c5ccccn5)CC[C@@]4(C)[C@]3(C)CC[C@@H]12`, the growth is -49.2% (active). With `CCCCCCCC(=O)SCC/C=C/[C@@H]1CC(=O)NCc2cccc(n2)CN(Cc2ccc(Cl)cc2)CC(=O)N[C@@H](C(C)C)C(=O)O1`, the growth was 19.5% (inactive).

Take `C=C1C(=O)O[C@H]2[C@H]1CC/C(COC(=O)NCCc1c[nH]c3ccccc13)=C\CC[C@@]1(C)O[C@@H]21`: the growth was 59.5% (inactive).

Turning to `CCCC(=O)N1CCCCC1CC` (stereo not given), the growth is 111% (inactive).

Take `CCN1CCN(C(=O)[C@]23CC[C@@H](C)[C@H](C)[C@H]2C2=CC[C@@H]4[C@@]5(C)C/C(=C/c6cccc(OC)c6OC)C(=O)C(C)(C)[C@@H]5CC[C@@]4(C)[C@]2(C)CC3)CC1`: the growth was 42.9% (inactive). For `O=C1C=Cc2ncccc2C1=O` the value was 70% (inactive). As to `Brc1ccc(Cn2nnnc2-c2ccn(-c3ccccc3)n2)cc1`, the growth is 62.3% (inactive). The value for `COc1ccc(-c2n[nH]nc2-c2cc3ccccc3s2)cc1O` was 27.9% (inactive); that for `O=C1/C(=C\c2ccc(Br)o2)SC(=S)N1CCc1ccc(O)cc1` was 49.7% (inactive).

In the case of `CCc1ccc(-c2ccc(Nc3ccccc3)nn2)cc1S(N)(=O)=O`, the growth was 86% (inactive).

On to `COc1cccc(-c2nn(-c3ccccc3)cc2-c2ccnc(NCCCNS(=O)(=O)c3ccc(Br)cc3)c2)c1`, for which the growth is 52.9% (inactive). The value for `CC(C)=CCC/C(C)=C/CC/C(C)=C/CC/C(C)=C/CSC[C@H](NC(=O)CCCCCN1CCN(C)CC1)C(=O)NC1CCCCC1` was 73% (inactive); that for `Nc1c(C(=O)Nc2c(Cl)cccc2Cl)sc2nc3c(cc12)C(=O)CCC3` was 48.5% (inactive). For `C#CCn1c2c(c3ccccc31)C[C@]1(C)[C@H]3CC[C@@H]4[C@@H]5C(=CCC[C@H]5C(=C)C)CC[C@@]4(C)[C@]3(C)CC[C@H]1C2(C)C` the value was 106% (inactive). For `Nc1c(C(=O)Nc2cccc(Br)c2)sc2nc3c(cc12)C(=O)CCC3` the value was 34% (inactive). Regarding `O=C(/C=C/c1ccc2ccccc2c1)Nc1ncc(Cc2ccccc2)s1`, the growth was 80.3% (inactive).

For `COC1=C(Br)C(=O)C(OC)=C(Br)C1=O`, the growth was 105% (inactive). As to `N#CCCCCCn1c2ccccc2c2c3c(c4c5ccccc5n(CCCCCC#N)c4c21)C(=O)N(O)C3=O`, the growth was 72.5% (inactive).

For the compound `O=C(NO)c1ccc(Cn2c(=O)n(-c3ccccc3)c(=O)c3ccccc32)cc1`, the growth is -38.7% (active). Turning to `Cc1cccc2c1NC(=O)[C@@]21[C@H](C(=O)c2ccccc2)[C@]2(C(=O)Nc3ccccc32)[C@H]2CCCN21`, the growth was 38.4% [100 µM] (inactive).

Take `COc1ccc(NC(=O)c2ccoc2COc2ccccc2)cc1`: the growth was 95.7% (inactive). For `CCOc1ccc(NC(=O)c2ccoc2COc2ccccc2)cc1` the value was 103% (inactive); for `CCOC(=O)N1CCN(CCCCOc2ccc(C(C)(C)CC)cc2)CC1`, 89.4% (inactive); for `C=C(C)[C@@H]1CC[C@]2(C(=O)OC)CC[C@]3(C)[C@H](CC[C@@H]4[C@@](C)(CC/C(N)=N/O)[C@H](C(=C)C)CC[C@]43C)[C@@H]12`, 107% (inactive).

As for `COc1cc(-c2nc(-c3ccccc3)c(-c3ccccc3)[nH]2)cc(OC)c1O`, the growth is -31.9% (active). In the case of `Oc1ccc(Nc2ccccc2)cc1`, the growth is 86% (inactive). For the compound `CCC(=O)c1c(C)[nH]c(C)c1C`, the growth was 94% (inactive). For `CCN1CCN(C(=O)[C@]23CCC(C)(C)C[C@@H]2C2=CC[C@@H]4[C@@]5(C)C/C(=C/c6ccncc6)C(=O)C(C)(C)[C@@H]5CC[C@@]4(C)[C@]2(C)CC3)CC1` the value was -7.07% (active); for `CCc1cccc(CC)c1NC(=O)c1sc2nc3c(cc2c1N)CCCC3`, 87% (inactive). The value for `CC(=O)N1N=C(c2ccc(C)cc2)CC1c1ccc(Oc2ccc(Br)cc2)cc1` (stereo not given) was 83.1% (inactive). For `COc1cc(C(=O)/C=C/c2cc(-c3ccc4c(c3)OCO4)n[nH]2)cc(OC)c1OC` the value was 24.5% (inactive); for `Nc1c(C(=O)Nc2cccc(Cl)c2)sc2ncc(Cl)cc12`, 87% (inactive). In the case of `Brc1ccc2[nH]cc(-c3nc(-c4c[nH]c5ncccc45)cs3)c2c1`, the growth is 47% (inactive). In the case of `COC(=O)[C@]12CC[C@@H](C)[C@H](C)[C@@H]1C1=CC[C@@H]3[C@@]4(C)C[C@@H](OC(C)=O)[C@H](O)[C@@](C)(CO)[C@@H]4[C@H](O)C[C@@]3(C)[C@]1(C)CC2`, the growth is -82% (active).

Consider `COc1ccc(C(=O)/C=C/c2cc(-c3cc(OC)c(OC)c(OC)c3)n[nH]2)cc1OC`, for which the growth was 71.2% (inactive). On to `O=C(NC(Cc1cn(Cc2ccccc2)cn1)C(=O)O)OCC1c2ccccc2-c2ccccc21` (stereo not given), for which the growth is 98.7% (inactive). On to `COc1cccc(-c2nn(-c3ccccc3)cc2-c2ccnc(NCCCNS(=O)(=O)c3ccccc3)c2)c1`, for which the growth is 44.3% (inactive). The value for `Nc1c(C(=O)Nc2cccc3ccccc23)sc2nc3c(cc12)CCCC3` was 23.1% (inactive); that for `Cn1cc(-c2csc(-c3cn(CCCN4CCCCC4)c4ccccc34)n2)c2cccnc21` was 84% (inactive); that for `NC1=C(C/C(N)=N\O)C(c2ccccc2Cl)c2c(ccc3ccccc23)O1` (stereo not given) was 86.9% (inactive).
